Source: PubChem BioAssay
Calls of active or inactive are those of the source. Unless noted, the rule behind the calls is not given here.

Key:
[1] = HepG2 liver cancer cell viability effects, profiling panel, resazurin fluorescence, 24 h, PK04 Diversity Set (AID 1172); details: higher = more signal; note: test concentration not given here
[2] = basal S. cerevisiae growth modulation, no modifier, primary screen, OD600, strain BY4716, 24 h, basal condition (AID 1173); details: OD600, 24 h, higher = more signal, called active from +8 up or from −8 down
[3] = MM1S myeloma cell viability, profiling panel, resazurin fluorescence, basal, 24 h, PK04 Diversity Set (AID 1174); details: higher = more signal, called active from +8 up or from −8 down;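 note: MM1S multiple myeloma cell line; test concentration not given here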
[4] = molecular target: Dihydroorotate dehydrogenase (quinone), mitochondrial (Plasmodium falciparum (isolate 3D7)) (UniProt Q08210); test: PfDHODH enzyme inhibitors, primary screen, biochemical, C-terminal His tag, absorbance 600 nm (AID 1175); details: DCIP absorbance 600 nm, higher = more signal, called active from +8 up or from −8 down;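 note: recombinant parasite enzyme with a five histidine tag at its C terminus; test concentration not given here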
Dihydroorotate dehydrogenase (quinone), mitochondrial (Plasmodium falciparum (isolate 3D7)), sequence (Q08210 whole entry, looked up): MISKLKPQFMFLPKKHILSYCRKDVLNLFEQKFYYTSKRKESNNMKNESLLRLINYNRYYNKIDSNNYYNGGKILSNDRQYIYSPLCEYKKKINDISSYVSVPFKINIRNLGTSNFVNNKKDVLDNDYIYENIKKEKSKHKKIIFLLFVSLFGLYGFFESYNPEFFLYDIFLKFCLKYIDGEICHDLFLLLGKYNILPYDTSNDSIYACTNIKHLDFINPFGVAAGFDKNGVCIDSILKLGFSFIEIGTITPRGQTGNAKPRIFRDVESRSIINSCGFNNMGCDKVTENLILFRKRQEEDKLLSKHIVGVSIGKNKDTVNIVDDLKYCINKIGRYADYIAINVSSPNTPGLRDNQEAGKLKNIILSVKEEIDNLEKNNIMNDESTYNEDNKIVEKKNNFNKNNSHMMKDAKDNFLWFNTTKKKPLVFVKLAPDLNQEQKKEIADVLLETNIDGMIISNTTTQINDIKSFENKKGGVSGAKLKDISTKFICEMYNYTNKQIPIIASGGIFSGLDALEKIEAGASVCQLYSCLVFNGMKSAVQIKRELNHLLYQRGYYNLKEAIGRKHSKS

[5] = P. aeruginosa biofilm formation inhibitors, primary screen, strain PAO1, LB-PBS medium, absorbance 600 nm (AID 1176); note: test concentration not given here; details: P. aeruginosa PAO1 growth/biofilm, A600, 12 h; higher = more signal
[6] = S. cerevisiae RM11-1a growth modifiers, primary screen, strain RM11-1a, OD600, basal, 24 h (AID 1177); details: OD600, 24 h, higher = more signal, called active from +8 up or from −8 down;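 note: cultures grown under basal conditions with no added stressor; test concentration not given here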
[7] = E. coli acrAB mutant growth effects, primary screen, E. coli filamentation inducers, strain DRC39, OD650, 24 h (AID 1178); details: higher = more signal, called active from +8 up or from −8 down;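 note: growth measured as culture turbidity by optical density at 650 nm; test concentration not given here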
[8] = E. coli acrAB mutant growth effects, primary screen, E. coli filamentation inducers, strain DRC39, OD650, 48 h (AID 1179);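 note: screen aims at cell division blockers that make cells filament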; details: E. coli DRC39 delta-acrAB growth, higher = more signal, called active from +8 up or from −8 down
[9] = RPMI8226 myeloma cell viability, profiling panel, resazurin fluorescence, basal, 24 h, PK04 Diversity Set (AID 1180); details: higher = more signal;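 note: RPMI8826 multiple myeloma cell line at 5000 cells per well; test concentration not given here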
[10] = molecular target: E3 ubiquitin-protein ligase XIAP (Homo sapiens) (UniProt P98170); test: XIAP binders, primary screen, biophysical, small-molecule microarray, fluorescence 635 nm (AID 1181); details: small-molecule microarray binding, higher = more signal;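 note: score merges 667 nm emission and signal to noise over triplicate slides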
E3 ubiquitin-protein ligase XIAP (Homo sapiens), sequence (P98170 whole entry, looked up): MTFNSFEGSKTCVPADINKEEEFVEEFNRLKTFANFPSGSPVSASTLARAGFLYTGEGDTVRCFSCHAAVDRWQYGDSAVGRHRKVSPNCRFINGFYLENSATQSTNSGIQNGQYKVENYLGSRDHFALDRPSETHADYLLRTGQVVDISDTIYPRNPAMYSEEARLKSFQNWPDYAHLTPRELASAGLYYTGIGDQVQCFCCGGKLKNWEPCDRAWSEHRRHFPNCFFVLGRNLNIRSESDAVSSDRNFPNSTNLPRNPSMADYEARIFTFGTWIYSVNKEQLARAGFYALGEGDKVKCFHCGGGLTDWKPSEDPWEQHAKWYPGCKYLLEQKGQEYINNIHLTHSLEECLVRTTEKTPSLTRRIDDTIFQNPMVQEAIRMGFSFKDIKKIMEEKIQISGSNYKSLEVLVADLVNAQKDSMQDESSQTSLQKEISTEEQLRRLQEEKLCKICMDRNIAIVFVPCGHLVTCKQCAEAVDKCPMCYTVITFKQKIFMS

| SMILES | z-score [1] | z-score [2] | z-score [3] | composite z-score [4] | z-score [5] | z-score [6] | z-score [7] | z-score [8] | z-score [9] | composite z-score [10] |
| --- | --- | --- | --- | --- | --- | --- | --- | --- | --- | --- |
| COC(=O)[C@@]1(Cc2ccc(F)cc2)[C@H]2c3cc(C(=O)N(C)C)n(Cc4ccc(C(F)(F)F)nc4)c3C[C@H]2CN1C(=O)c1ccccc1 | -0.575 | 0.512 (inactive) | -1.04 (inactive) | 0.0058 (inactive) | -0.359 (inactive) | 0.337 (inactive) | -0.532 (inactive) | -0.171 (inactive) | -0.912 | 0.109 |
| CCCC1(C(=O)OC)C=C2C(=C(C(C)C)C(=O)C2C)CN1 (stereo not given) | -0.964 | 1.67 (inactive) | -1.13 (inactive) | -1.05 (inactive) | 0.495 (inactive) | 0.391 (inactive) | -0.314 (inactive) | 0.0752 (inactive) | -1.44 | 0.227 |
| CC(C)C[C@H]1NC(=O)CNC(=O)[C@@]23C(=O)N[C@@H](Cc4ccccc4)C2[C@H](C)[C@@]2(C)O[C@H]2C3/C=C/C/C=C\CNC1=O (stereo not given in full) | -0.657 | -0.572 (inactive) | 0.105 (inactive) | -0.341 (inactive) | 1.11 (inactive) | 0.0636 (inactive) | -0.288 (inactive) | -0.141 (inactive) | 0.293 | -0.122 |
| CC(C)N1C(=O)[C@@]2(Cc3ccccc31)c1ccccc1C(=O)N(Cc1ccccc1C(F)(F)F)[C@H]2c1ccc(CO)cc1 | 0.0887 | 0.407 (inactive) | 0.0922 (inactive) | -18 (active) | 0.146 (inactive) | -0.107 (inactive) | -0.0949 (inactive) | -0.818 (inactive) | 0.566 | 0.0377 |
| COCCCNC(=O)[C@@]1(Cc2ccccc2I)c2ccccc2C(=O)N(C2CCCCC2)[C@H]1c1ccc(CO)cc1 | 1.12 | -0.6 (inactive) | 0.28 (inactive) | 0.154 (inactive) | 1.13 (inactive) | -0.244 (inactive) | 0.319 (inactive) | 0.26 (inactive) | 0.448 | -0.0343 |
| CCOC(=O)C[C@H]1[C@H](OC(=O)c2ccccc2-c2ccccc2)[C@@H](NC(=O)CC(C)C)c2cc(OCCCO)ccc2N1C(=O)c1ccccc1 | 0.928 | -1.04 (inactive) | 0.351 (inactive) | -0.6 (inactive) | 0.13 (inactive) | -0.71 (inactive) | 1.51 (inactive) | 0.973 (inactive) | -0.503 | 0.0412 |
| CCc1cccc(NC(=O)O[C@H]2[C@H](OC(=O)Nc3ccccc3-c3ccccc3)[C@H](OC(=O)Nc3ccccc3-c3ccccc3)[C@@H](OC)O[C@@H]2CO)c1 | 0.235 | 0.371 (inactive) | -0.444 (inactive) | -0.371 (inactive) | 0.537 (inactive) | 2.19 (inactive) | -1.34 (inactive) | -1.66 (inactive) | -0.254 | 0.146 |
